RXFP1 antagonist – qHTS Assay for Antagonists of the Relaxin Receptor RXFP1 | Relaxin receptor 1 (Homo sapiens), Q9HBX9 | HEK293-RXFP1, relaxin-stimulated cAMP HTRF, 30 min; active compounds read low | activity change, negative = inhibition, % at 57.5 µM | 0.59% of 350,000 active | AID 1259400, 2018;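 active = activity change of -60% or lower, but not beyond a set lower limit; inconclusive = change between -60% and -40%, or beyond the set limit; inactive = change above -40%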; note: % is set by controls: 0 for no effect and ±100 for the full control effect
TRPV1 PAM – HTS Assay for Compounds that Act as Potentiators of the Vanilloid Receptor 1 | Transient receptor potential cation channel subfamily V member 1 (Homo sapiens), Q8NER1 | TRPV1-expressing cells, Fluo-8 calcium influx, capsaicin EC20 potentiation | potentiation, % at 8.33 µM | 0.02% of 320,000 active; in the data active = potentiation above about 80%; inconclusive = between about 30% and that limit; note: 0% is about no effect
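Cells expressing TRPV1 were dye-loaded with Fluo-8 and read kinetically: 10 s baseline, 3 min after compound (agonist portion), then 2 min after EC20 capsaicin (allosteric enhancer portion). Calcium-bound dye fluorescence at 480/520 nm.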
gsp agonist – qHTS for Agonist of gsp, the Etiologic Mutation Responsible for Fibrous Dysplasia/McCune-Albright Syndrome: qHTS; gsp mutant cells, cAMP HTRF, 30 min; Potency, µM (series often up to 76.9 µM), without a hit: top-dose activation (cAMP increase), usual class: activators; 0.13% of 340,000 active; AID 624287, 2012; active = well fitted activation curve with a large enough effect; inconclusive = small, poorly fitted or top-dose-only effect, or another doubt; inactive = no such curve, though single readings can be large or run the other way; cell line not stated here;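 note: phosphodiesterase inhibitor Ro 20-1724 added with compounds to block cAMP breakdown; potency is the fitted concentration of half-maximal effect; nearly all actives have a fitted effect of over 60% in size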
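Cells in DMEM/10% FBS with G418 were pretreated with compounds in DMSO plus […] (300 uM stock) for 30 min at 37C. cAMP was measured by HTRF (cAMP-d2 plus anti-cAMP antibody-K) after 30 min at room temperature.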
TRPV1 agonist – HTS Assay for Compounds that Act as Agonists of the Vanilloid Receptor 1 | Transient receptor potential cation channel subfamily V member 1 (Homo sapiens), Q8NER1 | TRPV1-expressing cells, Fluo-8 calcium influx, agonist mode | activation, % at 8.33 µM | 0.19% of 320,000 active | AID 540275, 2011; in the data active = activation above about 80%; inconclusive = between about 30% and that limit; note: 0% is about no effect
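Cells expressing TRPV1 were dye-loaded with Fluo-8 and read kinetically: 10 s baseline, 3 min after compound (agonist portion), then 2 min after EC20 capsaicin (allosteric enhancer portion). Calcium-bound dye fluorescence at 480/520 nm.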
gsp antag – qHTS for Antagonists of gsp, the Etiologic Mutation Responsible for Fibrous Dysplasia/McCune-Albright Syndrome: qHTS | gsp-mutant cells, cAMP HTRF, 30 min | Potency, µM (highest dose often 76.9 µM), without a hit: at the top dose activity change, negative = inhibition, actives largely listed as inhibitors | 0.4% of 340,000 active; calls by dose curve; cell line not stated here;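 note: intracellular cAMP measured with PDE inhibitor Ro 20-1724 present during compound exposure; potency is the fitted concentration of half-maximal effect; % is set by controls: 0 for no effect and ±100 for the full control effect; nearly all actives have a fitted effect of over 65% in size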
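HTRF cAMP read-out (cAMP-d2 plus anti-cAMP antibody-K in lysis buffer, 30 min RT). Before lysis, cells are exposed to compounds with […] for 30 min at 37C in DPBS containing Ca/Mg, BSA and Tween 20.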
RXFP1 agonist – qHTS Assay for Agonists of the Relaxin Receptor RXFP1 | Relaxin receptor 1 (Homo sapiens), Q9HBX9 | HEK293T-RXFP1 cAMP TR-FRET, 30 min; response scale: percent of porcine relaxin response, buffer zero | Potency, µM (top dose mostly 57.5 µM), without a hit: at the highest dose activation, most hits filed as activators | 0.3% of 370,000 active | AID 2676, 2010; active = well fitted activation curve with a large enough effect; inconclusive = small, poorly fitted or top-dose-only effect; note: potency is the fitted concentration of half-maximal effect; % is set by controls: 0 for no effect and ±100 for the full control effect; nearly all actives have a fitted effect of over 60% in size
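HEK293 cells stably expressing RXFP1, treated 30 min at 37C with compounds plus PDE4 inhibitor Ro 20174; cAMP measured by HTRF TR-FRET. Normalized to buffer and 29 nM porcine relaxin; EC50 by Hill fit.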
An asterisk follows results filed as active; [ ] = dose if it differs, or a comment. Hits are enriched below; roughly 1.1% of the tested compounds scored in any of these assays.

Results for CC(C)c1ccc(CNNC(=O)c2ccccc2)cc1 ?
RXFP1 antagonist: 4; TRPV1 PAM: -7; gsp agonist: 6%; TRPV1 agonist: 83*; gsp antag: -7%; RXFP1 agonist: 0%

How did COc1ccc(NC(=O)CSc2oc(-c3cccs3)nc2S(=O)(=O)c2ccccc2)c(OC)c1 do in these assays?
RXFP1 antagonist: 1; RXFP1 agonist: 0%

What do the screens show for `Cc1cc(=S)c2cccc(C)c2[nH]1`?
RXFP1 antagonist: 20; TRPV1 PAM: -4; gsp agonist: 32%[15.4 µM]; TRPV1 agonist: 2; gsp antag: 5%; RXFP1 agonist: 22µM*

What do the screens show for `CCc1ccc(OCc2cccc(C(=O)N/N=C\c3cnn(C)c3C)c2)cc1`?
RXFP1 antagonist: 11; TRPV1 PAM: -1; gsp agonist: 8%; TRPV1 agonist: 8; gsp antag: 2%; RXFP1 agonist: -1%

How did Cc1cc(C)n2nc(C(=O)N3CCCC(Nc4ccc(C(C)C)cc4)C3)cc2n1 (stereo not given) do in these assays?
RXFP1 antagonist: -1; TRPV1 PAM: -2; gsp agonist: 30%; TRPV1 agonist: 86*; gsp antag: 7%; RXFP1 agonist: 0%

How did O=C(O)c1ccccc1NCCc1ccccc1 do in these assays?
RXFP1 antagonist: -30

What do the screens show for `O=S(=O)(c1ccc(=S)[nH]c1)N1CCCCC1`?
RXFP1 antagonist: -22; TRPV1 PAM: -6; gsp agonist: 3%; TRPV1 agonist: -4; gsp antag: 6%; RXFP1 agonist: 0%

How did CC(=O)Nc1ccc(C=CC=Cc2cccc([N+](=O)[O-])c2)cc1 do in these assays?
RXFP1 antagonist: -61*; gsp agonist: -2%; gsp antag: inconclusive

How did CCOc1ccc(N(CC(=O)NCCOc2ccc(C)cc2)S(=O)(=O)c2ccccc2)cc1 do in these assays?
RXFP1 antagonist: 4; TRPV1 PAM: -4; gsp agonist: 10%[15.4 µM]; TRPV1 agonist: 23; gsp antag: -8%; RXFP1 agonist: -4%

How did COc1ccccc1NC(=O)c1sc2nc3n(c(=O)c2c1C)CCC3 do in these assays?
RXFP1 antagonist: 16; TRPV1 PAM: 14; gsp agonist: inconclusive; TRPV1 agonist: 1; gsp antag: -2%; RXFP1 agonist: 8.9µM*

Results for O=C(N/N=C/c1cnc(N2CCCCC2)s1)c1ccc(C(F)(F)F)cc1 ?
RXFP1 antagonist: -1; TRPV1 PAM: -3; gsp agonist: -1%; TRPV1 agonist: -2; gsp antag: -4%; RXFP1 agonist: -2%

Results for C=C(C)Cn1c(CCn2c3ccccc3c3ccccc32)n[nH]c1=S ?
RXFP1 antagonist: -65*; TRPV1 PAM: -13; gsp agonist: -41%; TRPV1 agonist: 14; gsp antag: -3%; RXFP1 agonist: 0%

How did COc1cccc(C2/C(=C(/O)c3ccc4c(c3)CC(C)O4)C(=O)C(=O)N2CCCn2ccnc2)c1 (stereo not given) do in these assays?
RXFP1 antagonist: 24; TRPV1 PAM: -7; gsp agonist: 13µM*; TRPV1 agonist: 2; gsp antag: -7%; RXFP1 agonist: inconclusive

What do the screens show for `CC(C)N(C(=O)Cn1cc(SCC(=O)Nc2ccccc2F)c2ccccc21)C(C)C`?
RXFP1 antagonist: -26; RXFP1 agonist: 2%

How did O=C(N/N=C/c1ccc(OC(=O)c2ccccc2Cl)cc1)c1cc(O)cc(O)c1 do in these assays?
RXFP1 antagonist: -85*; TRPV1 PAM: 11; gsp agonist: -5%[15.4 µM]; TRPV1 agonist: 0; gsp antag: -11%; RXFP1 agonist: 2%

Results for CCN(CC)S(=O)(=O)c1cc(NC(=O)c2ccc3c(c2)NC(=O)C(C)S3)ccc1C (stereo not given) ?
RXFP1 antagonist: -76*; TRPV1 PAM: -4; gsp agonist: -30%; TRPV1 agonist: inconclusive; gsp antag: inconclusive; RXFP1 agonist: 0%

What do the screens show for `N#Cc1c(-c2ccc([N+](=O)[O-])cc2)nc2n(c1=O)CCS2`?
RXFP1 antagonist: 8; TRPV1 PAM: 4; gsp agonist: 14µM*; TRPV1 agonist: -1; gsp antag: -6%; RXFP1 agonist: 24%

How did CCCCCCC1CCC(C(=O)N2CCOCC2)CC1 (stereo not given) do in these assays?
RXFP1 antagonist: 5; TRPV1 PAM: -17; gsp agonist: 3%; TRPV1 agonist: 89*; gsp antag: -3%; RXFP1 agonist: -1%

What do the screens show for `Cc1[nH]c2ccccc2c1C(=O)C(=O)NC1CC1`?
RXFP1 antagonist: -2; TRPV1 PAM: -3; gsp agonist: -15%; TRPV1 agonist: 82*; gsp antag: 8%; RXFP1 agonist: -2%

What do the screens show for `CC(C)(C)OC(=O)N(c1cccc2cccnc12)S(=O)(=O)c1ccccc1Br`?
TRPV1 PAM: -1; TRPV1 agonist: 10

What do the screens show for `Nc1ccc(SCc2cccnc2)cc1`?
RXFP1 antagonist: 4; TRPV1 PAM: -25; gsp agonist: 16%[15.4 µM]; TRPV1 agonist: 5; gsp antag: 6%; RXFP1 agonist: 0%

What do the screens show for `Cc1ccc(NC(=O)CSc2nc3ccc(NC(=O)c4cccs4)cc3s2)c(C)c1`?
RXFP1 agonist: -2%

What do the screens show for `O=C(CCNC(=O)N1CC(=O)Nc2ccccc21)Nc1ccc(Cl)cc1`?
RXFP1 antagonist: 3; TRPV1 PAM: -2; gsp agonist: 7%; TRPV1 agonist: -1; gsp antag: -5%; RXFP1 agonist: 4%

How did CCOC(=O)N1CCN(C(=O)c2ccc3nc(-c4ccccc4)c(-c4ccccc4)nc3c2)CC1 do in these assays?
RXFP1 antagonist: -14; TRPV1 PAM: -2; gsp agonist: inconclusive; TRPV1 agonist: 13; gsp antag: -19%; RXFP1 agonist: 0%

Screening data deposited in PubChem by National Center for Advancing Translational Sciences (NCATS).
